A number with no mark means an inactive call. Results filed as inconclusive are left out. Active and inactive are the calls of the source. The call rests on the fitted dose curve; in most records, active means well fitted curve in the direction sought with a large enough effect; inconclusive means small, poorly fitted or top-dose-only effect, or another doubt; inactive means no such curve, though single readings can be large; an effect the other way counts as inactive or inconclusive.
assay: Cell Viability - Mesenchymal (AID 546); settings: mesenchymal cells viability, qHTS; activity change, negative = cytotoxicity: at 91.7 µM (top of the series);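 further: cells exposed to compound for 40 hours before reading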;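 on activity change, negative = cytotoxicity: 0% = DMSO only and -100% = 100 µM tamoxifen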
Summary of the method: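 Normal human renal glomerulus-derived kidney mesenchymal cells, 1000 per well in complete medium, were treated with compounds for 40 hr at 37 °C. Viability was read as intracellular ATP by CellTiter-Glo luminescence; AC50 values came from Hill-equation fits of qHTS concentration-response data.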
Potency means the concentration at half of the fitted maximal effect.

Structure (SMILES) | activity change, negative = cytotoxicity | Potency
CN(C)c1ccc(C2(c3ccc(N(C)C)cc3)OC(=O)c3cc(N(C)C)ccc32)cc1 | -1.81% | –
O=C(OCC(COC(=O)c1ccccc1)(COC(=O)c1ccccc1)COC(=O)c1ccccc1)c1ccccc1 | 2.34% | –
ClC1=C(Cl)C(Cl)(Cl)C(Cl)=C1Cl | 11.3% | –
CC(=O)Nc1ccc(C(=O)CCl)cc1 | – | 12.6 µM (active)
CC/C(=C(\c1ccccc1)c1ccc(OCCN(C)C)cc1)c1ccc(O)cc1 | – | 31.6 µM (active)
Nc1ccc2cc3ccccc3cc2c1 | 0.436% | –
O=C=Nc1ccc(Cc2ccc(N=C=O)cc2)cc1 | -2.24% | –
O=[N+]([O-])c1cc([N+](=O)[O-])c2ccc(S(=O)(=O)O)cc2c1O | 10.9% | –
Cc1cc(O)c(C(C)(C)C)cc1Sc1cc(C(C)(C)C)c(O)cc1C | – | 15.8 µM (active)
CCC(C)Nc1ccc(NC(C)CC)cc1 (centres undefined) | – | 12.6 µM (active)
CNc1ccc(O)cc1 | – | 31.6 µM (active)
C=CC(=O)OCCOCCOC(=O)C=C | -100% (active) | –
c1ccc2c(c1)ccc1cc3c(ccc4ccccc43)cc12 | -3.83% | –
C/C=C1\C(=O)C[C@H]2[C@@H]3CCC4=CC(=O)CC[C@]4(C)[C@H]3CC[C@]12C | -11.1% | –
C=C(C)c1ccccc1 | 4.37% | –
Cc1ccc(S(=O)(=O)Oc2ccc(N=Nc3ccc(-c4ccc(N=Nc5c(O)ccc6cc(S(=O)(=O)O)cc(S(=O)(=O)O)c56)c(C)c4)cc3C)cc2)cc1 | – | 31.6 µM (active)

assay: Cellular Toxicity (caspase-3) HepG2 (AID 654); settings: HepG2 caspase-3 activation, luminescence; series mostly up to 92.2 µM; caspase-3 activation: at the top concentration;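 on caspase-3 activation: cells exposed to compound for 16 hours before reading; 0% = DMSO alone and 100% = caspase signal from 100 µM tamoxifen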
Summary of the method: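 HepG2 cells (1500/well) were treated 16 h at 37 °C in complete medium, then caspase 3/7 activity was read by Caspase-Glo luminescence. Data were normalized to DMSO and 100 uM tamoxifen; AC50 came from Hill-equation fits of qHTS concentration-response.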

Structure (SMILES) | caspase-3 activation [%] | Potency
c1cc(OCC2CO2)cc(OCC2CO2)c1 (centres undefined) | 7.44 | –
Cc1cc(Nc2ccc(O)cc2)ccc1N | 0.931 | –
CN(C)c1ccc(C2(c3ccc(N(C)C)cc3)OC(=O)c3cc(N(C)C)ccc32)cc1 | -0.221 | –
CO[C@H]1/C=C/O[C@@]2(C)Oc3c(C)c(O)c4c(O)c(c5c(c4c3C2=O)NC2(CCN(CC(C)C)CC2)N=5)=NC(=O)/C(C)=C\C=C\[C@H](C)[C@H](O)[C@@H](C)[C@@H](O)[C@@H](C)[C@H](OC(C)=O)[C@@H]1C | 6.49 | –
O=C(OCC(COC(=O)c1ccccc1)(COC(=O)c1ccccc1)COC(=O)c1ccccc1)c1ccccc1 | -0.516 | –
ClC1=C(Cl)C(Cl)(Cl)C(Cl)=C1Cl | – | 10 µM (active)
CC(=O)Nc1ccc(C(=O)CCl)cc1 | -4.14 | –
CC/C(=C(\c1ccccc1)c1ccc(OCCN(C)C)cc1)c1ccc(O)cc1 | – | 50.1 µM (active)
Nc1ccc2cc3ccccc3cc2c1 | 0.00704 | –
c1ccc2c(c1)-c1cccc3c1c-2cc1ccccc13 | 0.834 | –
O=C=Nc1ccc(Cc2ccc(N=C=O)cc2)cc1 | -0.237 | –
O=[N+]([O-])c1cc([N+](=O)[O-])c2ccc(S(=O)(=O)O)cc2c1O | 0.31 | –
Cc1cc(O)c(C(C)(C)C)cc1Sc1cc(C(C)(C)C)c(O)cc1C | – | 63.1 µM (active)
CCC(C)Nc1ccc(NC(C)CC)cc1 (centres undefined) | -4.89 | –
CNc1ccc(O)cc1 | -3.96 | –
C=CC(=O)OCCOCCOC(=O)C=C | 6.63 | –
O=C1OC2(c3cc(Br)c(O)c(Br)c3Oc3c2cc(Br)c(O)c3Br)c2c(Cl)c(Cl)c(Cl)c(Cl)c21 | -1.23 | –
Oc1ccc2cc(SSc3ccc4cc(O)ccc4c3)ccc2c1 | 0.956 | –
c1ccc2c(c1)ccc1cc3c(ccc4ccccc43)cc12 | -1.31 | –
C/C=C1\C(=O)C[C@H]2[C@@H]3CCC4=CC(=O)CC[C@]4(C)[C@H]3CC[C@]12C | 0.454 | –
C=C(C)c1ccccc1 | -0.351 | –
O=C1OC(O)C(C(Cl)Cl)=C1Cl (centres undefined) | -1.47 | –
Cc1ccc(S(=O)(=O)Oc2ccc(N=Nc3ccc(-c4ccc(N=Nc5c(O)ccc6cc(S(=O)(=O)O)cc(S(=O)(=O)O)c56)c(C)c4)cc3C)cc2)cc1 | -0.0919 | –
